From PubChem BioAssay (NCI)
This is part of a sample that, as a whole, favours compounds with a hit. Of some 83,000 tested, about 20% had one in any assay.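 Testing used 96-well plates and a 48-hour single-concentration exposure. Example: -40 means 40% of the starting cells died.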 Values without a mark were called inactive. Calls of active or inactive are those of the source. How the source made its calls: active means growth percent below 10; inactive means the rest.

Assays:
Assay in all cases: NCI-60 one-dose screen, 48 h (100 = growth as untreated, 0 = no growth, -100 = all killed)
Settings in all cases: 10 µM unless noted
NCI-H23 lung = test system: NCI-H23 lung
NCI-H226 lung = test system: NCI-H226 lung
NCI-H322M lung = test system: NCI-H322M lung
HOP-62 NSCLC = test system: HOP-62 NSCLC
NCI-H460 lung = test system: NCI-H460 lung
HOP-92 NSCLC = test system: HOP-92 NSCLC
NCI-H522 lung = test system: NCI-H522 lung
A549/ATCC NSCLC = test system: A549/ATCC NSCLC
786-0 renal = test system: 786-0 renal
DU-145 prostate = test system: DU-145 prostate
K-562 leukemia = test system: K-562 leukemia
MALME-3M melanoma = test system: MALME-3M melanoma
MDA-MB-231 breast = test system: MDA-MB-231 breast
RXF 393 renal = test system: RXF 393 renal
SF-268 CNS = test system: SF-268 CNS
SF-295 CNS = test system: SF-295 CNS
SF-539 CNS = test system: SF-539 CNS
UACC-257 melanoma = test system: UACC-257 melanoma
M14 melanoma = test system: M14 melanoma

With `O=C(/C=C/C12c3ccccc3C(c3ccccc31)C1C(=O)NC(=O)C12)c1ccc(Cl)cc1` (stereo unspecified) the growth (NCI-H23 lung) was -2% (active), the growth (NCI-H226 lung) was -22.3% (active) and the growth (NCI-H322M lung) was 2.94% (active). The growth (HOP-62 NSCLC) was 6.96% (active), the growth (NCI-H460 lung) was -43.7% (active) and the growth (HOP-92 NSCLC) was -15.2% (active). For the same molecule, the growth (NCI-H522 lung) was 11.4%, the growth (A549/ATCC NSCLC) was 15.4% and the growth (786-0 renal) was -9.5% (active). The growth (DU-145 prostate) was 8.95% (active), the growth (K-562 leukemia) was 8.8% (active) and the growth (MALME-3M melanoma) was -37.4% (active). The growth (MDA-MB-231 breast) was -24.4% (active), the growth (RXF 393 renal) was -75.8% (active) and the growth (SF-268 CNS) was 29.9%. For the same molecule, the growth (SF-295 CNS) was 4.52% (active), the growth (SF-539 CNS) was -34.2% (active) and the growth (UACC-257 melanoma) was 25.3%. The growth (M14 melanoma) was 8.03% (active).

`C=C(Cl)COC(=O)C(C)(C)O` showed a growth (NCI-H23 lung) of 99.4%, a growth (NCI-H226 lung) of 113% and a growth (NCI-H322M lung) of 90%. It also gave a growth (HOP-62 NSCLC) of 105%, a growth (NCI-H460 lung) of 104% and a growth (HOP-92 NSCLC) of 103%. For the same molecule, the growth (NCI-H522 lung) was 93.8%, the growth (A549/ATCC NSCLC) was 94% and the growth (786-0 renal) was 101%. For the same molecule, the growth (DU-145 prostate) was 102%, the growth (K-562 leukemia) was 93.7% and the growth (MALME-3M melanoma) was 98.7%. The growth (MDA-MB-231 breast) was 121%, the growth (RXF 393 renal) was 111% and the growth (SF-268 CNS) was 101%. For the same molecule, the growth (SF-295 CNS) was 102%, the growth (SF-539 CNS) was 102% and the growth (UACC-257 melanoma) was 92.2%. It also gave a growth (M14 melanoma) of 103%.

Work on `CCN1CCN(c2ccc(Nc3cc(-c4cccnc4Nc4c(Cl)c(OC)cc(OC)c4Cl)ncn3)cc2)CC1` yielded a growth (NCI-H23 lung) of 63.8%, a growth (NCI-H226 lung) of 47% and a growth (NCI-H322M lung) of 68.7%. For the same molecule, the growth (HOP-62 NSCLC) was 40.6%, the growth (NCI-H460 lung) was 23.7% and the growth (HOP-92 NSCLC) was 54.5%. For the same molecule, the growth (NCI-H522 lung) was 75.9%, the growth (A549/ATCC NSCLC) was 39.9% and the growth (786-0 renal) was 89.2%. For the same molecule, the growth (DU-145 prostate) was 62.9%, the growth (K-562 leukemia) was 44.5% and the growth (MALME-3M melanoma) was 76.2%. The growth (MDA-MB-231 breast) was 85.8%, the growth (RXF 393 renal) was 34.3% and the growth (SF-268 CNS) was 65.1%. For the same molecule, the growth (SF-295 CNS) was 79.5%, the growth (SF-539 CNS) was 47.1% and the growth (UACC-257 melanoma) was 91.6%. For the same molecule, the growth (M14 melanoma) was 72.9%.

`COc1ccccc1NC(=O)Nc1ccc(-c2nc3ccccc3o2)cc1` was tested, and the growth (NCI-H23 lung) was 99.4%, the growth (NCI-H226 lung) was 99% and the growth (NCI-H322M lung) was 88.7%. For the same molecule, the growth (HOP-62 NSCLC) was 95.8%, the growth (NCI-H460 lung) was 101% and the growth (HOP-92 NSCLC) was 111%. It also gave a growth (NCI-H522 lung) of 112%, a growth (A549/ATCC NSCLC) of 82.2% and a growth (786-0 renal) of 89.2%. For the same molecule, the growth (DU-145 prostate) was 101%, the growth (K-562 leukemia) was 83.4% and the growth (MALME-3M melanoma) was 95.3%. For the same molecule, the growth (MDA-MB-231 breast) was 98.5%, the growth (RXF 393 renal) was 108% and the growth (SF-268 CNS) was 104%. The growth (SF-295 CNS) was 96.8%, the growth (SF-539 CNS) was 96.7% and the growth (UACC-257 melanoma) was 101%. The growth (M14 melanoma) was 102%.
